Compound activity from PubChem.
HIF-2a inh: inhibitors of HIF-2a | hit rate 0.72% among 360,000 | inhibition, % at 18.8 µM | 786-0 RCC cells HIF-2a reporter, luciferase luminescence, overnight;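 active = inhibition of the luminescence signal of 40% or more relative to plate controls, in a single-dose primary screen at 18.75 µM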
TROY NFkB inh: inhibitors of TROY-dependent NF-kB signaling. hit rate 0.98% among 360,000. inhibition, % at 10 µM. AID 1347056. Q293 LMP1-TROYcd NF-kB luciferase reporter, 4 h;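 active = compounds whose plate-normalised and pattern-corrected inhibition of the luciferase reporter signal at the single screening dose is 50% or more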
KKLEB cytotox: reduces viability of KKLEB cystic fibrosis airway cells; hit rate 0.36% among 360,000; activity change (cytotoxicity), % at 5 µM; KKLEB CF airway cells viability, ATPlite luminescence, overnight; stronger effect = lower value; cells stimulated with P. aeruginosa culture filtrate; AID 602141;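 active = corrected activity change at or below -50% at 5 µM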
Peg3 prom inh: Peg3 promoter activity inhibition; HeLa PEG-Prom luciferase reporter, luminescence, overnight; inhibition, % at 20 µM; hit rate 1.7% among 360,000;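 active = inhibition of at least 50% at 20 µM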
TWEAK-Fn14 inh: inhibitors of TWEAK-Fn14 interaction signaling; hit rate 2% among 360,000; AID 1159606; TWEAK-stimulated Fn14 reporter cells, luciferase luminescence, 8 h; inhibition, % at 10 µM; in the data active = inhibition above about 50%
CF NFkB block: blocks PAF-induced NF-kB reporter in cystic fibrosis cells; KKLEB NF-kB-GFP reporter, GFP fluorescence overnight; inhibition, % at 5 µM; hit rate 0.86% among 360,000;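 active = at least 50% inhibition at 5 µM, scaled per plate between neutral and stimulator controls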;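 note: PAF is a Pseudomonas aeruginosa culture filtrate used as stimulus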
Each line names hits and unclear results; the compound was inactive in the other large screens. The list is not random: actives were taken first. Their share in the collection is about 3.9%.

Cc1cccc(C(=O)OCC(=O)c2ccc3c(c2)OCO3)c1O	none
C=C(C)C(=O)Oc1ccc(N=Nc2ccc(C)cc2)ccc1=O	TWEAK-Fn14 inh 59
COc1cc(NC(=O)COC(=O)CCOc2ccc(C)cc2)cc(OC)c1	none
Cc1sc(N=Nc2ccc(N(C)C)cc2)[n+]([O-])c1C	TROY NFkB inh 63, TWEAK-Fn14 inh 61
O=C(N/N=C/c1c[nH]c2ccccc12)c1cc(-c2ccc(-c3ccccc3)cc2)n[nH]1	TWEAK-Fn14 inh 67
COc1ccc(NC(=O)C2=Cc3cccc(OC)c3OC2)cc1	none
Cc1ccc(C(=O)Nc2nnc(NC(=S)Nc3ccccc3)s2)cc1	CF NFkB block 65
Cn1c(-c2ccccc2)cnc1SCC(=O)N1CCCCC1	TROY NFkB inh 61, TWEAK-Fn14 inh 93
Cn1c(=O)n(CC(=O)NCc2cccnc2)c2ccccc21	none
Cc1c(/C(O)=C2/C(=O)C(=O)N(CCN3CCOCC3)C2c2cccs2)cnn1-c1ccccc1 (stereo unspecified)	TROY NFkB inh 60, TWEAK-Fn14 inh 53
N#Cc1ccc(-c2cccnc2)nc1SCc1ccc(Cl)c(Cl)c1	none
S=c1[nH]nc(-c2cc(-c3ccccc3)n[nH]2)n1/N=C/c1cccs1	none
CCc1nnc(NC(=O)c2cc3c(s2)CCCCC3)s1	none
COc1ccc(/C=C2\C(=O)NC(=O)c3ccccc32)cc1OC	none
Cn1c(=O)c(=O)n(C)c2cc(S(=O)(=O)N3CCCCC3)ccc21	none
Cc1cc(OCC(=O)Nc2ccc3oc(-c4ccncc4)nc3c2)ccc1Cl	Peg3 prom inh 52.7
CCOc1ccc2nc(NC(=O)c3ccco3)sc2c1	TWEAK-Fn14 inh 59
O=C(CCc1nnc(-c2ccc(-c3ccccc3)cc2)o1)NCCc1ccccn1	HIF-2a inh 40
CCOc1cc(N2CCOCC2)c(OCC)cc1NC(=O)Cc1cn2ccsc2n1	none
COc1ccc(CCCC(=O)NCC(=O)N/N=C/c2cc(Cl)ccc2OC)cc1	none
Cc1ccc2c(COC(=O)c3ccccc3F)cc(=O)oc2c1	TWEAK-Fn14 inh 63
Cc1cccc(-c2ccc3[nH]c4c(c3c2)CCN2C[C@@H]([C@H](C)O)[C@@H](N(C)C(=O)Nc3ccc(F)cc3)C[C@@H]42)c1	Peg3 prom inh 100
CSC(=S)NN=C(C)c1cccc(C)n1	TWEAK-Fn14 inh 91.0, CF NFkB block 76.0
CCOC(=O)C1=C(CNCc2ccccc2Cl)NC(=O)NC1c1ccc2c(c1)OCO2 (stereo unspecified)	TWEAK-Fn14 inh 80 (no result: TROY NFkB inh)
Cc1onc(C(=O)N2CCC(C(N)=O)CC2)c1-c1ccccc1Cl	TWEAK-Fn14 inh 87
O=S(=O)(N/N=C\c1c(F)cccc1Cl)c1ccc(Cl)cc1	none
CN(C)c1ccc(C2NC(=O)c3ccccc3N2)cc1 (stereo unspecified)	TWEAK-Fn14 inh 62
COc1cccc(C(=O)Nc2cccc(-c3nnc(-c4ccco4)o3)c2)c1	Peg3 prom inh 94
CS(=O)(=O)N1CCC(Oc2ccccc2C(=O)N2CCCCC2CO)CC1 (stereo unspecified)	none
CC(C)(C)n1ncc2c(=O)n(Cc3cccc(Cn4cnc5c(cnn5C(C)(C)C)c4=O)c3F)cnc21	TWEAK-Fn14 inh 81.6
COc1cc(OC)cc(C(=O)NCC(=O)OCc2cc(=O)oc3cc(OC)ccc23)c1	none
c1ccc(-c2nnc(NC3=NCCC3)o2)cc1	TWEAK-Fn14 inh 53
CCN1C(=O)[C@H]2[C@@H](c3ccc(-c4cccc(Cl)c4)c(OC)c3)N[C@@](C)(C(=O)OC)[C@H]2C1=O	none
O=C(Nc1ccccn1)c1ccc(-c2ccccc2)cc1	TROY NFkB inh 54, KKLEB cytotox -55, TWEAK-Fn14 inh 89
COC(=O)c1ccc2c(c1)C(NC(C)=O)CCc1cc(OC)c(OC)c(OC)c1-2 (stereo unspecified)	CF NFkB block 58.7
CCN(CC)c1ccc2cc(NC(=O)CCC(=O)O)c(=O)oc2c1	HIF-2a inh 84, TROY NFkB inh 69, TWEAK-Fn14 inh 91
COc1cc(CCCN2C(=S)NC[C@@H]2CCCCN)cc(OC)c1OC	none
COc1cccc(-c2cnc(C(O)c3ccccc3)[nH]2)c1 (stereo unspecified)	TROY NFkB inh 56.7, TWEAK-Fn14 inh 63.3
CCCNC1=C(N(C(C)=O)c2cccc(F)c2)C(=O)c2ccccc2C1=O	HIF-2a inh 73, KKLEB cytotox -56, Peg3 prom inh 85, TWEAK-Fn14 inh 79, CF NFkB block 81
CCCCOc1ccc(C(=O)Nc2ccc(N3CCN(C(=O)C(C)C)CC3)cc2)cc1	TWEAK-Fn14 inh 59
O=C1c2ccccc2C(=O)N1Nc1ccccc1	none
CCCC(=O)Nc1ccc(S(=O)(=O)Nc2cc(C)nc(C)n2)cc1	none
NNC(=O)CSc1cccc2cccnc12	none
CN1C(=O)C2(Oc3ccccc3C3CC(c4ccccc4)=NN32)c2ccccc21 (stereo unspecified)	TWEAK-Fn14 inh 81
O=C(CSc1n[nH]c(-c2ccccn2)n1)Nc1ccc(Cl)cc1	Peg3 prom inh 53.5
CCOc1cc(-c2nc3n(c(=O)c2C#N)CCS3)ccc1O	none
COc1ccc(CCNc2oc(-c3ccco3)nc2C#N)cc1	none
COc1ccc(OC)c(C2NC(=O)NC(C)=C2C(=O)OC2CCCCC2)c1 (stereo unspecified)	none
CC1(C)CC(=O)C=C(c2ccc(-c3cnc4ccccc4c3)cc2)C1=O	TROY NFkB inh 92, TWEAK-Fn14 inh 85
S=C(NCc1ccccn1)Nc1ccc(Cl)cc1	TWEAK-Fn14 inh 72 (no result: TROY NFkB inh)
CCOC(=O)C1CCN(S(=O)(=O)Cc2ccccc2)CC1	none
O=C(NC1CCCCC1)C(c1cccs1)N(C(=O)Cc1c[nH]c2ccccc12)c1ccc(F)cc1 (stereo unspecified)	Peg3 prom inh 85
Cn1c(=O)[nH]c(=O)c2c1nc(NC1CCCCC1)n2Cc1ccccc1	none
O=C(COc1ccccc1[N+](=O)[O-])Nc1ccc(N2CCN(C(=O)c3cccs3)CC2)cc1	TROY NFkB inh 76, Peg3 prom inh 104, TWEAK-Fn14 inh 72
O=[N+]([O-])c1cc([N+](=O)[O-])c2cccnc2c1Oc1ccccc1O	Peg3 prom inh 51
C[C@H](CO)N1C[C@H](C)[C@@H](CN(C)C(=O)Nc2ccc(F)cc2)OCc2cnnn2CCCC1=O	none
C(=N\NCc1ccccc1)/c1ccc2ncccc2c1	none
CC(=O)Nc1nc2ccccc2n1CCOc1ccccc1	none
CCCNC(=O)c1cc2c(c(-c3cccc(-c4ccc(F)cc4)c3)n1)[C@H](CCO)N(S(=O)C(C)(C)C)C2 (stereo partly specified)	Peg3 prom inh 51
Cc1cc(N)ncc1[N+](=O)[O-]	none
O=c1[nH]c(C2CCN(S(=O)(=O)/C=C/c3ccccc3)CC2)nc2c1nnn2Cc1ccc(F)cc1	none
CCOC(=O)/C(=N/Nc1ccc(OC)cc1)Sc1nnc(CCc2ccccc2)n1-c1ccccc1	TROY NFkB inh 68, TWEAK-Fn14 inh 51
CC(C)(C)c1nc2ccc([N+](=O)[O-])cc2[nH]1	none
